In PubChem BioAssay AID602244 (Sanford-Burnham Center for Chemical Genomics, 2012):
Screen size: about 360,000 compounds; about 1,300 (0.36%) were called active. This is one part of a sample in which actives are shown more often than they occur. Cut-off read from the data, not from the text of the source: active = inhibition above about 34% (passing the limit was not always enough); inactive = the rest.

target: C-X-C chemokine receptor type 6 (Homo sapiens) (UniProt O00574); assay: CXCR6 receptor inhibitors, primary screen, cell-based, beta-arrestin, luminescence, CHO-K1 PathHunter, 1536-well (AID 602244); conditions: at 20 µM, hits give high values;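 note: antagonist mode with CXCL16 agonist at 10 nM final; 0% = 10 nM CXCL16 with DMSO and 100% = unstimulated wells without agonist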
Sequence (O00574 whole entry, looked up): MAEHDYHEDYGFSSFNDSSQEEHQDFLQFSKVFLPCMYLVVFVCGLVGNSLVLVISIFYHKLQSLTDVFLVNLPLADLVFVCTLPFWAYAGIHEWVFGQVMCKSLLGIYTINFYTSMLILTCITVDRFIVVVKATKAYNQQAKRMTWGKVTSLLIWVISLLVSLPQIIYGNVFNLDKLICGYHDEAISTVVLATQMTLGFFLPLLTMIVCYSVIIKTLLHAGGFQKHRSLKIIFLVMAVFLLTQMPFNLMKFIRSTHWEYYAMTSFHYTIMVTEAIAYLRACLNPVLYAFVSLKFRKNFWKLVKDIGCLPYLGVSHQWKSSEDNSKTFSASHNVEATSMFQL

SMILES	inhibition
CC(CC(=O)Nc1ccc(F)cc1F)S(=O)(=O)c1ccc2c(c1)NC(=O)CO2 (stereo not drawn)	6.2% (inactive)
Cc1cccc(NC(=O)c2nc(S(=O)(=O)Cc3ccccc3)ncc2Cl)c1	64.6% (active)
CSCCC(NC(=O)COc1ccccc1)C(=O)OCCOc1ccc(Br)cc1 (stereo not drawn)	2.8% (inactive)
O=C1c2ccccc2NC(c2ccccc2O)N1NS(=O)(=O)c1ccccc1 (stereo not drawn)	-0.7% (inactive)
O=C(NC1=CC(=O)c2ccccc2C1=O)c1ccccc1	71.6% (active)
CC1=C/C(=N\OS(=O)(=O)c2ccccc2)C=CC1=O	62% (active)
COCCNc1nc(-c2ccccc2)nc2c1oc1ccccc12	-2.7% (inactive)
O=C(c1ccc(Cl)c(S(=O)(=O)N2CCCCCC2)c1)N1CCN(c2ccc(O)cc2)CC1	-20.6% (inactive)
CC(=O)Nc1ccc(S(=O)(=O)NCC2CCC(C(=O)NCCc3ccccc3)CC2)cc1 (stereo not drawn)	6.1% (inactive)
CCCc1cc(=O)oc2c(C)c(OC(C)C(=O)NCC(O)c3ccccc3)ccc12 (stereo not drawn)	2.9% (inactive)
CSCCC(NC(=O)COc1ccccc1)C(=O)OCc1ccc(Cl)cc1 (stereo not drawn)	2.7% (inactive)
COCCCNC(=S)NNC(=O)C(O)(c1ccccc1)c1ccccc1	14.6% (inactive)
Cc1ccc(CCCOC(=O)C[N+]2(C)CCCCC2)cc1	-4.5% (inactive)
C[C@H]1CN([C@@H](C)CO)C(=O)c2cc(C3=CCCCC3)cnc2O[C@@H]1CN(C)C(=O)Cc1ccccc1	-0.7% (inactive)
O=C(OC1CCCCC1=O)c1cccc(S(=O)(=O)NCc2ccccc2)c1 (stereo not drawn)	7.3% (inactive)
O=C(c1ccncc1)N1CCN(S(=O)(=O)c2cc(C(F)(F)F)cc(C(F)(F)F)c2)CC1	-2.1% (inactive)
CC1CCC(NS(=O)(=O)c2ccc3c(c2)CC(=O)N3)CC1 (stereo not drawn)	-9.8% (inactive)
Cc1ccc(NC(=O)CCC(=O)N/N=C/c2ccco2)c(C)c1	-4% (inactive)
CCCCCOC(=O)c1ccc(N2C(=O)C3C4C=CC(C4)C3C2=O)cc1 (stereo not drawn)	4.9% (inactive)

SMILES	inhibition
CCCCCCCCCCOC(=O)C[N+](C)(C)CC1CCCCC1O (stereo not drawn)	57.1% (active)
Cc1cccc(N2C(=O)CC(SC(N)=Nc3ccccc3)C2=O)c1 (stereo not drawn)	2.2% (inactive)
CCOn1c(=O)c(=O)n(O)c2ccccc21	3.7% (inactive)
CC(C)Cc1cc(C(=O)NCCc2ccccc2)no1	1.7% (inactive)
CC(C)c1nc2sc3c(c2c(=O)n1N)CC(C)(C)OC3	2.4% (inactive)
Nc1nc(Nc2ccccc2F)nc(NC2CCCCC2)c1[N+](=O)[O-]	-0.8% (inactive)
Cc1ccc(OCCCCc2c(C)n[nH]c2C)cc1	-0.7% (inactive)
CC(C)(C)C1CCC(=NNC(=O)c2ccc(Br)o2)CC1 (stereo not drawn)	-5% (inactive)
COc1ccc(C(C)(NC(C)=O)c2nc(-c3ccc(S(C)(=O)=O)cc3)cs2)cc1 (stereo not drawn)	1.5% (inactive)
CN(C)S(=O)(=O)c1ccc(Cl)c(NC(=O)COC(=O)CC(NC(N)=O)c2ccc(Cl)cc2)c1 (stereo not drawn)	-0.2% (inactive)
CCCNC(=O)c1cnc(-c2ccccc2)nc1-c1ccccc1	12% (inactive)
Cc1cc(C)c(C)c(S(=O)(=O)N[C@@H](C)C(=O)OC(C)C(=O)NC(N)=O)c1C (stereo partly drawn)	7% (inactive)
S=c1[nH]ccn1-c1ccc(Cl)cc1	-3.9% (inactive)
Cc1c(NC(=O)C(C)Oc2cccc(Cl)c2)c(=O)n(-c2ccccc2)n1C (stereo not drawn)	-5% (inactive)
CCN(CC)CCN1C(=O)C2C(C(=O)Nc3ccc(Br)cc3)C3C=CC2(O3)C1C(=O)NC1CCCCC1 (stereo not drawn)	7.8% (inactive)
Cc1cccc(NC(=O)C2CCN(S(=O)(=O)c3cccc4cccnc34)CC2)c1	9.3% (inactive)
CCn1cc(C(=O)N2CC=C(c3ccccc3)CC2)c(=O)c2ccc(C)nc21	-18.1% (inactive)
CCOCCCN1C(=O)C2C(C(=O)Nc3ccc(OCC)cc3)C3C=CC2(O3)C1C(=O)NC1CCCCC1 (stereo not drawn)	74.4% (active)
CCCC(=O)Nc1ncnc2c1ncn2[C@@H]1O[C@@H]2OP(=O)(O)OC[C@H]2[C@H]1OC(=O)CCC	-1% (inactive)
